# Test results published in PubChem BioAssay (EPA / NIEHS).
# Activity calls are given as the source filed them. The calls were made as follows: active = hit-call score of the fitted dose curve at least 0.9, where 1 is the maximum; inactive = score below 0.9.
# Read-out: JUN Transcription Factor, JUN (gene 3725)
# Experiment: LTEA_HepaRG_JUN: Life Technologies and Expression Analysis (LTEA) Assay for JUN Transcription Factor using HepaRG (AID 2283513)
# Details: mRNA level, 48 h; actives raise or lower the signal
# In short: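 HepaRG cells, 48 h post-plating, exposed 48 h in serum-free induction medium to 8-point half-log series (top 100 uM, 0.5% DMSO), duplicate; mRNA by qRT-PCR (TaqMan, Fluidigm), normalized to ACTB/GAPDH/POLR2A; bidirectional fit vs DMSO.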
Structure (SMILES),outcome,AC50
CC1=CC(=O)CC(C)(C)C1,inactive,–
CC(C)CCO,inactive,–
O=C(O)CCN(C1(C(=O)NO)CCCC1)S(=O)(=O)c1ccc(Oc2ccc(F)cc2)cc1,inactive,–
COC(=O)c1ccccc1O,inactive,–
CC(=O)OCCC(C)C,inactive,–
Clc1nc(Cl)c(Cl)c(Cl)c1Cl,inactive,–
Cc1ccc(S(=O)(=O)O)cc1C,inactive,–
CCOCCOCCOCCO,inactive,–
COC(=O)c1c(Cl)c(Cl)c(C(=O)OC)c(Cl)c1Cl,inactive,–
CC1(C)C(=O)N(Br)C(=O)N1Br,inactive,–
COC(=O)CC(=O)OC,inactive,–
CC[C@H]1CC[C@H](NCc2cc3c(cc2OC)[C@H]2C[C@H]2C(=O)N3C)[C@H](c2ccccc2)N1,inactive,–
CC(O)CN(CCN(CC(C)O)CC(C)O)CC(C)O (centres undefined),inactive,–
O=C1CCC(N2C(=O)c3ccccc3C2=O)C(=O)N1 (centres undefined),inactive,–
O=P(OC(CCl)CCl)(OC(CCl)CCl)OC(CCl)CCl,inactive,–
COc1cccc(-c2ccc(/C=C\CN3CCCCCC3)cc2Cl)c1,–,73.9 µM (active)
O=C1CCCCCN1,inactive,–
CCOCCO,inactive,–
CCN(C(=O)c1cc(C)cc(OC[C@H](C)Nc2ccncc2)c1)C(C)C,inactive,–
CCCCC(CC)COC(=O)c1ccc(C(=O)OCC(CC)CCCC)cc1 (centres undefined),inactive,–
CNS(=O)(=O)c1cc(C(=O)N2CCC(CCN3C4CCC3CC(n3c(C)nc5ccccc53)C4)(c3cccc(F)c3)CC2)c(Cl)cc1F (centres undefined),inactive,–
CCCCCCc1ccc(O)cc1O,inactive,–
COCCOCCOCCOC,inactive,–
CC[C@H](C)C(=O)O[C@H]1C[C@@H](C)C=C2C=C[C@H](C)[C@H](CC[C@@H]3C[C@@H](O)CC(=O)O3)[C@H]21,inactive,–
